From PubChem BioAssay AID1159580 (chemical genetic matrix, 2015)
The campaign covered roughly 5,500 compounds. About 2,000 (36%) were called active. Roughly 18% stayed inconclusive and do not appear here. Rule as the data show it: active = normalized growth mostly below about 0.91 (no sharp cut-off); inconclusive = no clear call, values can overlap the other calls; inactive = mostly above about 0.92. The list shows a part of the results.

Experiment: chemical genetic growth profiling, strain panel (AID 1159580);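 also: tested at 20 µM; growth read once vehicle control cultures reached saturation at 30 °C; 1 = growth at the plate median or of vehicle wells; lower values mean less growth of the strain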
Details: S. cerevisiae deletion strains, growth OD
[1] = locus YAL013W, strain DEP1, hits give low values
[2] = locus YDR150W, strain NUM1, hits give low values
[3] = locus YGR078C, strain PAC10, hits give low values
[4] = locus YHR030C, strain SLT2, hits give low values
[5] = locus YNL128W, strain TEP1, hits give low values
[6] = locus YPL055C, strain LGE1, hits give low values

Measured: normalized growth

O=C(COC(=O)c1ccccc1Nc1cccc(F)c1)c1ccccc1
inactive: [1] 0.98 | locus YBR229C, strain ROT2, hits give low values 0.994 | locus YDL101C, strain DUN1, hits give low values 1.01 | locus YDL134C, strain PPH21, hits give low values 0.997 | [2] 1.01 | locus YEL061C, strain CIN8, hits give low values 0.989 | [3] 0.982 | [4] 0.93 | locus YHR087W, strain rtc3, hits give low values 1 | locus YJR043C, strain POL32, hits give low values 0.986 | locus YJR075W, strain HOC1, hits give low values 1.03 | locus YKL190W, strain CNB1, hits give low values 0.989 | locus YLR039C, strain RIC1, hits give low values 1.01 | locus YLR058C, strain SHM2 (second series), hits give low values 0.989 | locus YLR085C, strain ARP6, hits give low values 0.916 | locus YLR262C, strain YPT6, hits give low values 1.02 | locus YML094W, strain GIM5, hits give low values 0.996 | locus YMR219W, strain ESC1, hits give low values 0.997 | locus YMR263W, strain SAP30, hits give low values 0.997 | locus YMR307W, strain GAS1, hits give low values 0.882 | [5] 0.987 | locus YNL153C, strain GIM3, hits give low values 0.99 | locus YNL298W, strain CLA4 (second series), hits give low values 0.97 | locus YNL322C, strain KRE1, hits give low values 0.981 | locus YNR030W, strain Alg12, hits give low values 0.978 | [6] 1.01 | locus YPL241C, strain CIN2, hits give low values 0.96 | locus YPR135W, strain CTF4, hits give low values 1.01

O=C(O)c1ccccc1Nc1ccccc1
active: locus YCL061C, strain MRC1, hits give low values 0.892 | locus YCL069W, strain vba3, hits give low values 0.907 | locus YCR088W, strain abp1, hits give low values 0.907 | locus YDR001C, strain nth1, hits give low values 0.892 | locus YEL037C, strain rad23, hits give low values 0.913 | locus YEL061C, strain CIN8 (second series), hits give low values 0.899 | locus YER111C, strain swi4, hits give low values 0.908 | locus YGL227W, strain vid30, hits give low values 0.909 | [4] 0.482 | locus YHR079C, strain IRE1, hits give low values 0.395 | locus YJL092W, strain hpr5, hits give low values 0.893 | locus YJL095W, strain BCK1, hits give low values 0.502 | locus YJL115W, strain asf1, hits give low values 0.901 | locus YJL129C, strain trk1, hits give low values 0.847 | locus YJL154C, strain vps35, hits give low values 0.894 | locus YJR066W, strain TOR1, hits give low values 0.392 | locus YKR026C, strain gcn3, hits give low values 0.903 | locus YKR091W, strain srl3, hits give low values 0.927 | locus YLL041C, strain sdh2, hits give low values 0.925 | locus YLR113W, strain HOG1, hits give low values 0.291 | locus YLR262C, strain YPT6 (second series), hits give low values 0.832 | locus YMR129W, hits give low values 0.889 | locus YNL183C, strain NPR1, hits give low values 0.367 | locus YNL322C, strain KRE1 (second series), hits give low values 0.871 | locus YOR231W, strain MKK1, hits give low values 0.413 | locus YPL240C, strain hsp82, hits give low values 0.924 | locus YPL256C, strain CLN2, hits give low values 0.36
inactive: [1] 1.01 | locus YAL021C, strain ccr4, hits give low values 0.953 | locus YAL026C, strain drs2, hits give low values 0.921 | locus YAL030W, strain snc1, hits give low values 0.94 | locus YAL040C, strain CLN3, hits give low values 1.01 | locus YBL061C, strain skt5, hits give low values 0.946 | locus YBR009C, strain hhf1, hits give low values 0.992 | locus YBR023C, strain chs3, hits give low values 0.951 | locus YBR171W, strain sec66, hits give low values 0.894 | locus YBR231C, strain swc5, hits give low values 0.966 | locus YBR279W, strain paf1, hits give low values 0.964 | locus YCL011C, strain gbp2, hits give low values 0.922 | locus YCL016C, strain dcc1, hits give low values 0.961 | locus YDL005C, strain med2, hits give low values 0.957 | locus YDL040C, strain nat1, hits give low values 0.944 | locus YDR069C, strain doa4, hits give low values 1.01 | locus YDR137W, strain rgp1, hits give low values 0.86 | [2] 0.994 | locus YDR159W, strain sac3, hits give low values 0.957 | locus YDR195W, strain ref2 1.05 | locus YDR297W, strain sur2, hits give low values 0.929 | locus YDR334W, strain swr1, hits give low values 0.926 | locus YDR335W, strain msn5, hits give low values 0.941 | locus YDR363W, strain ESC2, hits give low values 1.01 | locus YDR392W, strain spt3, hits give low values 0.852 | locus YEL003W, strain gim4, hits give low values 0.924 | locus YER002W, strain NOP16, hits give low values 0.941 | locus YER015W, strain faa2, hits give low values 0.947 | locus YER016W, strain bim1, hits give low values 0.972 | locus YER155C, strain BEM2 (second series), hits give low values 0.909 | locus YFR010W, strain ubp6, hits give low values 0.989 | locus YGL167C, strain pmr1, hits give low values 0.92 | locus YGL173C, strain kem1, hits give low values 0.954 | locus YGL240W, strain doc1, hits give low values 0.985 | locus YGL253W, strain hxk2, hits give low values 0.926 | [3] 0.964 | locus YHR013C, strain ard1, hits give low values 0.989 | locus YHR027C, strain rpn1, hits give low values 0.938 | locus YHR142W, strain chs7, hits give low values 0.908 | locus YJL095W, strain BCK1 (second series), hits give low values 0.938 | locus YJL164C, strain tpk1, hits give low values 0.957 | locus YJL166W, strain qcr8, hits give low values 0.97 | locus YJL187C, strain SWE1, hits give low values 0.971 | locus YKL160W, strain elf1, hits give low values 0.938 | locus YLL001W, strain dnm1, hits give low values 0.966 | locus YLL026W, hits give low values 0.934 | locus YLR027C, strain aat2, hits give low values 0.956 | locus YLR221C, strain rsa3, hits give low values 0.962 | locus YLR258W, strain gsy2, hits give low values 0.961 | locus YLR320W, strain mms22, hits give low values 0.99 | locus YLR342W, strain FKS1, hits give low values 0.923 | locus YLR357W, strain rsc2, hits give low values 1.03 | locus YLR370C, strain arc18, hits give low values 0.945 | locus YLR384C, strain iki3, hits give low values 0.934 | locus YML120C, strain ndi1, hits give low values 0.963 | locus YMR058W, strain fet3, hits give low values 0.935 | locus YMR125W, strain sto1, hits give low values 0.988 | locus YMR205C, strain PFK2, hits give low values 1 | locus YMR231W, strain pep5, hits give low values 0.933 | locus YNL071W, strain lat1, hits give low values 0.929 | [5] 0.973 | locus YNL175C, strain NOP13, hits give low values 0.935 | locus YNL197C, strain WHI3, hits give low values 0.927 | locus YNL209W, strain ssb2, hits give low values 0.949 | locus YNL224C, strain SQS1, hits give low values 0.94 | locus YNL248C, strain rpa49, hits give low values 0.99 | locus YNR049C, strain mso1, hits give low values 0.922 | locus YOR001W, strain rrp6, hits give low values 0.951 | locus YOR070C, strain gyp1, hits give low values 0.945 | locus YOR080W, strain dia2, hits give low values 0.959 | locus YOR083W, strain WHI5 (second series), hits give low values 0.982 | locus YOR083W, strain WHI5, hits give low values 0.929 | locus YOR106W, strain vam3, hits give low values 0.956 | locus YOR265W, strain rbl2, hits give low values 0.941 | locus YOR270C, strain vph1, hits give low values 0.97 | locus YOR290C, strain snf2, hits give low values 0.934 | locus YPL051W, strain arl3, hits give low values 0.933 | [6] 1.01 | locus YPL078C, strain atp4, hits give low values 0.914 | locus YPL106C, strain sse1, hits give low values 1.01
